{"source": "PubChem BioAssay (Tox21)", "note": "Active and inactive are the calls of the source. Calls come from the whole dose curve; as a rule, active = well fitted curve in the direction sought with a large enough effect in the repeat runs; inconclusive = weak or mixed curves; inactive = flat fitted curve, though single readings scatter. % is set by controls: 0 for no effect and ±100 for the full control effect."}
{"assay": "qHTS assay to test for compound auto fluorescence at 590 nm (red) in HepG2 cell free culture (AID 720684)", "settings": "cell-free medium autofluorescence, red 540/590 nm; series mostly up to 91.3 µM; fluorescence, % of Rose Bengal: at the top concentration", "procedure,_shortened": "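Readout: intrinsic compound fluorescence at 590 nm emission after 540 nm excitation, scaled to Rose Bengal sodium. Matrix was cell-free MEM with 10% FBS; DMSO vehicle wells served as control.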"}
{"smiles": "C[C@H](N)C(=O)c1ccccc1", "outcome": "inactive"}
{"smiles": "Cc1ccc2c(c1)C1CN(C)CCC1N2", "note": "(stereo not given)", "fluorescence, % of Rose Bengal": "-0.096% [at 46 µM] (inactive)"}
{"smiles": "O=C(CCl)NCO", "fluorescence, % of Rose Bengal": "0.0749% (inactive)"}
{"smiles": "COc1ccc2c(C(=O)c3ccc(Cl)cc3)c(C)n(CC(=O)O)c2c1", "fluorescence, % of Rose Bengal": "-0.0249% [at 46 µM] (inactive)"}
{"smiles": "CNC(=O)O/N=C(/CSC)C(C)(C)C", "fluorescence, % of Rose Bengal": "-0.252% (inactive)"}
{"smiles": "C=CC(=O)OCCN(C)C", "fluorescence, % of Rose Bengal": "0.0028% (inactive)"}
{"smiles": "CCN[C@H](C)Cc1cccc(C(F)(F)F)c1", "fluorescence, % of Rose Bengal": "-0.166% (inactive)"}
{"smiles": "CCNc1nc(NCC)nc(SC)n1", "fluorescence, % of Rose Bengal": "0.117% (inactive)"}
{"smiles": "CC(C)[N+](C)(CCC(C(N)=O)(c1ccccc1)c1ccccc1)C(C)C", "fluorescence, % of Rose Bengal": "0.379% [at 18.6 µM] (inactive)"}
{"smiles": "CCOC(=O)NC(C)(C)Cc1ccc(Cl)cc1", "fluorescence, % of Rose Bengal": "0.0264% [at 46 µM] (inactive)"}
{"smiles": "S=C=S", "outcome": "inactive"}
{"smiles": "O=c1[nH]oc2c1CCNC2", "fluorescence, % of Rose Bengal": "-0.132% [at 46 µM] (inactive)"}
{"smiles": "C=C(Cl)CCl", "fluorescence, % of Rose Bengal": "0.0369% (inactive)"}
{"smiles": "COC(=O)c1ccc(CBr)cc1", "fluorescence, % of Rose Bengal": "-0.0762% [at 95.7 µM] (inactive)"}
{"smiles": "OP(O)c1ccccc1", "fluorescence, % of Rose Bengal": "0.027% [at 95.7 µM] (inactive)"}
{"smiles": "CC(Cc1ccccc1)NCCn1cnc2c1c(=O)n(C)c(=O)n2C", "note": "(stereo not given)", "fluorescence, % of Rose Bengal": "-0.0529% (inactive)"}
{"smiles": "C=CC=O", "fluorescence, % of Rose Bengal": "-0.0055% [at 95.7 µM] (inactive)"}
{"smiles": "[P]#[In]", "fluorescence, % of Rose Bengal": "0.105% (inactive)"}
{"smiles": "CN=CNc1ccc(C)cc1C", "fluorescence, % of Rose Bengal": "-0.325% (inactive)"}
{"smiles": "CCC1(CC)C(=O)C=CNC1=O", "fluorescence, % of Rose Bengal": "-0.0263% [at 46 µM] (inactive)"}
{"smiles": "CCC(=O)OC1(c2ccccc2)CCN(C)CC1", "fluorescence, % of Rose Bengal": "-0.0007% [at 95.7 µM] (inactive)"}
{"smiles": "Brc1c(Br)c(Br)c(Br)c(Br)c1Br", "fluorescence, % of Rose Bengal": "0.0791% [at 3.72 µM] (inactive)"}
{"smiles": "C[C@H](CN1CCOCC1)C(C(=O)N1CCCC1)(c1ccccc1)c1ccccc1", "fluorescence, % of Rose Bengal": "0.136% [at 95.7 µM] (inactive)"}
{"smiles": "Clc1cc2c(cc1Cl)Oc1cc(Cl)c(Cl)cc1O2", "fluorescence, % of Rose Bengal": "-0.248% [at 0.37 µM] (inactive)"}
{"smiles": "CC#Cc1cc(C)nc(Nc2ccccc2)n1", "fluorescence, % of Rose Bengal": "-0.0223% (inactive)"}
{"smiles": "C=CC1(C)OC(=O)N(c2cc(Cl)cc(Cl)c2)C1=O", "note": "(stereo not given)", "outcome": "inactive"}
{"smiles": "COc1ccc(C=O)cc1O", "fluorescence, % of Rose Bengal": "-0.0885% (inactive)"}
{"smiles": "CCC1(c2cccc(O)c2)CCCCN(C)C1", "note": "(stereo not given)", "fluorescence, % of Rose Bengal": "0.0113% [at 18.6 µM] (inactive)"}
{"smiles": "Oc1ccc(Cc2ccc(O)cc2)cc1", "fluorescence, % of Rose Bengal": "0.0554% (inactive)"}
{"smiles": "ClCOCCl", "fluorescence, % of Rose Bengal": "-0.0245% (inactive)"}
{"smiles": "[O-][Br+2]([O-])O", "fluorescence, % of Rose Bengal": "-0.0083% [at 46 µM] (inactive)"}
{"smiles": "O=P(O)(O)CN(CP(=O)(O)O)CP(=O)(O)O", "fluorescence, % of Rose Bengal": "-0.0485% [at 18.6 µM] (inactive)"}
{"smiles": "ClC1=C(Cl)C2(Cl)C(CBr)CC1(Cl)C2(Cl)Cl", "note": "(stereo not given)", "outcome": "inactive"}
{"smiles": "COc1cc(CCN)cc(OC)c1OC", "fluorescence, % of Rose Bengal": "-0.001% [at 95.7 µM] (inactive)"}
{"smiles": "N#CN", "outcome": "inactive"}
{"smiles": "CCCC(C)(COC(N)=O)COC(N)=O", "outcome": "inactive"}
{"smiles": "C=C1CC[C@@]2(O)[C@H]3Cc4ccc(O)c5c4[C@@]2(CCN3CC2CC2)[C@H]1O5", "fluorescence, % of Rose Bengal": "-0.162% [at 46 µM] (inactive)"}
{"smiles": "COc1cccc([C@@]2(O)CCCC[C@@H]2CN(C)C)c1", "fluorescence, % of Rose Bengal": "0.463% [at 46 µM] (inactive)"}
{"smiles": "CC[C@H](O)C(C[C@H](C)N(C)C)(c1ccccc1)c1ccccc1", "fluorescence, % of Rose Bengal": "0.287% [at 95.7 µM] (inactive)"}
{"smiles": "CCOC(=O)Nc1cccc(OC(=O)Nc2ccccc2)c1", "fluorescence, % of Rose Bengal": "-0.0129% (inactive)"}
